According to PubChem BioAssay (NCI):
This is part of a sample that, as a whole, favours compounds with a hit. Of some 79,000 tested, about 15% had one in any assay. Unmarked numbers belong to inactive results. The source made the active and inactive calls. No stated cut-off is given here; in the data, active means growth inhibition above about 70%; inactive means the rest.

Columns and labels:
[1] = NCI Yeast Anticancer Drug Screen. Data for the rad50 strain (AID 155);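 further: 0% = growth of vehicle-only cultures of the same strain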; conditions: S. cerevisiae rad50 strain growth inhibition; at 50.0 µM; hits give high values
Procedure, shortened: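 Compounds were tested on a yeast strain with an engineered DNA damage repair alteration; the reported value is growth inhibition normalised to vehicle treatment.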

[2] = NCI Yeast Anticancer Drug Screen. Data for the mec2-1 strain (AID 157); conditions: S. cerevisiae mec2-1 strain, at 50.0 µM, hits give high values
Procedure, shortened: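 Readout is yeast growth inhibition, normalised to vehicle-treated controls, in the mec2-1 strain exposed to compound.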

[3] = NCI Yeast Anticancer Drug Screen. Data for the sgs1 mgt1 strain (AID 161);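 further: 0% = growth of cultures given vehicle only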; conditions: S. cerevisiae sgs1 mgt1 strain, at 50.0 µM, hits give high values
Procedure, shortened: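 Yeast cells carrying a defined DNA-repair defect were exposed to test compounds. Growth inhibition was measured relative to vehicle-treated controls.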

[4] = NCI Yeast Anticancer Drug Screen. Data for the cln2 rad14 strain (AID 165);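 further: 0% = growth equal to vehicle treated cultures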; conditions: S. cerevisiae cln2 rad14 strain, at 50.0 µM, hits give high values
Procedure, shortened: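 Relative to vehicle controls, growth inhibition of compound-treated cln2 rad14 yeast was recorded.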

[5] = NCI Yeast Anticancer Drug Screen. Data for the bub3 strain (AID 167); conditions: S. cerevisiae bub3 mutant strain, at 50.0 µM, hits give high values
Procedure, shortened: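 Growth of a checkpoint-deficient yeast mutant is measured after compound exposure. Values represent inhibition relative to vehicle.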

[6] = NCI Yeast Anticancer Drug Screen. Data for the mlh1 rad18 strain (AID 175); conditions: S. cerevisiae mlh1 rad18 strain growth inhibition; at 50.0 µM; hits give high values
Procedure, shortened: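 Test agents were incubated with a yeast strain of defined genotype (DNA damage repair defect). Inhibition of growth was derived by comparison with vehicle-exposed cultures.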

Compound	growth inhibition [1]	growth inhibition [2]	growth inhibition [3]	growth inhibition [4]	growth inhibition [5]	growth inhibition [6]
CCCCOc1ccc(Nc2c(C(=O)OCC)cnc3cc4c(cc23)OCO4)cc1	-3.3%	-9%	-0.25%	8.2%	-3.45%	-9.4%
CCOC(=O)/C(=C/c1ccc(C(=O)OC)cc1)N(CC)CC	-26.5%	-20.5%	-12.1%	12.2%	-20.1%	-25.8%
Cc1ccn2c(-c3ccccc3)nnc2c1	-23.6%	-17.7%	-14.6%	-11.8%	-18.1%	-16%
NC1(N)ON(c2ccc(C=O)cc2)C(c2ccc([N+](=O)[O-])cc2)S1 (configuration not stated)	18.3%	8.45%	11%	16.3%	-0.7%	16.7%
C/C(C=C(C#N)C#N)=C\c1ccc(F)cc1	14.9%	28.1%	-2.1%	30.9%	-7.3%	21.4%
O=C1C(OCc2ccccc2)=C(c2ccccc2)C(=O)N1c1ccccc1	-1.75%	-13.2%	2.2%	24.8%	-11.6%	-9.75%
COC1/C=C/OC2(C)Oc3c(C)c(O)c4c(O)c(c(/C=N/N(C)c5ccc([N+](=O)[O-])cc5[N+](=O)[O-])c(O)c4c3C2=O)NC(=O)C(C)=C/C=C/C(C)C(O)C(C)C(O)C(C)C(OC(C)=O)C1C (configuration not stated)	10.2%	55.6%	31.5%	63.6%	40.3%	56%
CN(C)c1ccc(S(=O)c2ccc(N(C)C)cc2)cc1	-30.4%	-27.9%	-44.9%	-4.75%	-48.4%	-35%
CCN(CC)CCCNc1ncnc2onc(C)c12	15.3%	15.2%	2.2%	6.15%	1.45%	-9.3%
CCCC=NCCCC	-17.1%	-7.55%	-35.6%	-67%	-30%	-24.4%
CCCCCCCCN1N=CC(CC)C1CCC (configuration not stated)	3.15%	-11.8%	6.5%	11.3%	-0.8%	1.45%
CC(C)=CCC/C(C)=C/COC(=O)N(c1ccccc1)c1ccccc1	5.95%	-0.1%	3.9%	-47%	3.6%	-1.15%
CON(C)c1nc2ccccc2o1	-22.1%	-8.45%	-9%	-16.8%	-2.3%	-17.6%
O=Cc1ccccc1COC(=O)c1cc(C(=O)OCc2ccccc2C=O)c(C(=O)OCc2ccccc2C=O)cc1C(=O)OCc1ccccc1C=O	13.9%	7.15%	-14.2%	-2.8%	-4.9%	5.25%
O=C(O)CSc1ncnc2nc[nH]c12	1.6%	-30.2%	1.9%	27.6%	-5.25%	-12.9%
O=C1c2ccccc2C(=O)c2c(O)c(Cc3ccccc3)cc(O)c21	4.75%	11.9%	2.2%	14.5%	10.2%	4%
ClC1CC2CCC1C2Br (configuration not stated) (tested in a mixture with another compound)	-19.6%	-14.2%	-21.1%	-31.9%	-0.45%	-17.1%
COc1cc2nc(Sc3c([N+](=O)[O-])ncn3C)[nH]c2cc1OC	-41.6%	-33.3%	-30%	-23%	-43.5%	-46%
CCCc1cc(C(=O)OC/C(C)=N/O)c2ccccc2n1	-8.15%	0.7%	11.3%	-7.75%	24.6%	9.4%
COc1cccc(OC)c1NC(=O)NCCCl	-8.3%	14.6%	2.25%	50.8%	0.15%	14.4%
CC(=O)c1c(C)cc2cccc(OC3OC(CO)C(O)C(O)C3O)c2c1O (configuration not stated) (tested in a mixture with another compound)	9.1%	8.2%	-18.6%	0%	-7.25%	-56.3%

Compound	growth inhibition [1]	growth inhibition [2]	growth inhibition [3]	growth inhibition [4]	growth inhibition [5]	growth inhibition [6]
Cc1cc2c(=O)cc(-c3ccc(Cl)cc3Cl)oc2c(C(=O)O)c1C	-19.6%	10.9%	9%	23.6%	11.6%	29.5%
S=C(SC1C=CCC1)N1CCOCC1 (configuration not stated)	15.7%	-2.8%	13.5%	-41.8%	10.1%	-13.6%
O=C(NC1CCCCC1)Oc1ccc(-c2ccccc2)cc1Cl	98.7% (active)	99.3% (active)	98.3% (active)	98.2% (active)	99% (active)	99.1% (active)
O=NNc1ccc(S(=O)(=O)c2ccccc2)cn1	49.1%	13.9%	-27.9%	12.1%	-26.6%	5.2%
Cc1ccc(S(=O)(=O)N(C)C(C(=O)O)c2ccccc2)cc1 (configuration not stated)	22.4%	-1.35%	7.15%	-20.6%	-7.8%	3%
CCOC(=O)CC[Si](CC)(CC)CC	0.25%	-13.8%	1.7%	-28.5%	-15.3%	-1.45%
O=C(O)C(C1=CCCCC1)C1(O)CCCCC1 (configuration not stated)	-9.15%	-5.45%	17.6%	-5.85%	-0.65%	12.7%
C=CCOC(=O)c1cccc(C)c1	9.7%	0.3%	-1%	-41.4%	9.9%	7.7%
O=P(OC1=NCCN1Cc1ccccc1)(OC1=NCCN1Cc1ccccc1)N1CC1	16.9%	5.6%	21.7%	32.4%	3.75%	-6.2%
CCOC(=O)c1c(-c2ccccc2)csc1NC(=O)CN1CCCCC1	28.6%	8.8%	14.7%	6.55%	17.9%	24.7%
Cc1ccccc1-c1nc2c([nH]1)c(=O)n(C)c(=O)n2C	32.8%	-2.2%	-10.2%	-32.3%	0.25%	2.75%
COC(=O)c1c(O)c(C#N)c2[nH]c3ccccc3n2c1=O	-22.6%	-16.6%	-10.6%	7.85%	-4.4%	-18.4%
O=C(OCC1C2CCC(C2)C1c1ccccc1)c1ccc([N+](=O)[O-])cc1 (configuration not stated)	1.4%	8.5%	-2%	-22.7%	-2.75%	10.5%
CSc1ccc2c(=O)c(C(=O)O)c[nH]c2c1	-0.05%	15.7%	5.25%	1.75%	10.3%	5.85%
CCCCCCCCNC(=O)CBr	5.3%	9.85%	22.8%	-25.4%	13.3%	6.15%
CCCCN1C(=O)c2ccccc2C1=O	5.55%	-10.7%	27.2%	7.9%	9.45%	13.4%
CC(=O)O/N=C1\C=Cc2c(no[n+]2[O-])C1=O	-8.9%	-20.3%	-0.7%	12.1%	-12.5%	-5.35%
CCc1ccc(N=Nc2c(F)c(F)c(NC(C)=O)c(F)c2F)cc1	-3.95%	11.3%	-10.5%	6.9%	7.9%	-13.4%
CN(C)C1C(=O)C(C(=O)NCN2CCCC2)=C(O)C2(O)C(=O)C3=C(O)c4c(O)cccc4C(C)(O)C3CC12 (configuration not stated)	2.75%	-4.7%	-10.2%	-27.9%	-26.9%	21.4%
CN1C(=O)C2C=CC1c1ccccc12 (configuration not stated)	-0.75%	-3.95%	-8.8%	-37%	-6.5%	2.55%
NC(N)=N/N=C/c1c(Cl)nc2sccn12	-11.4%	-64.8%	-17.5%	-30.3%	-8.8%	-5.6%
